Experimental findings from PubChem BioAssay (NCATS) are described below.

Results filed as inconclusive are left out. Where a call stands in place of a potency, no number is given. A number with no mark means an inactive call. Calls of active or inactive are those of the source. Calls come from the whole dose curve; as a rule, active = well fitted curve in the direction sought with a large enough effect; inconclusive = small, poorly fitted or top-dose-only effect, or another doubt; inactive = no such curve, though single readings can be large; an effect the other way counts as inactive or inconclusive.
Potency is the fitted concentration of half-maximal effect.

The first experiment in a line: Viability qHTS for spleen associated tyrosine kinase inhibitor (SYKi) naive MV4-11 cells (AID 1963823). Note: nearly all actives have a fitted effect of over 40% in size. The settings on record: MV4-11 AML viability, CellTiter-Glo luminescence, 72 h; series mostly up to 45 µM. The gist of the method:
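Seeding of 500 SYKi-naive MV4-11 cells per well onto pre-dispensed compounds preceded a 72 hr incubation at 37 C. Luminescent CellTiter-Glo signal, read after 10 min at room temperature, reflected viable cells.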
(In general: qHTS replaces the single test concentration by a dilution series.)
Take `O=C(O[C@H]1[C@@H]2C[C@@H]3OC[C@](O)([C@@H]1Cl)[C@H]2C(O[C@@H]1O[C@H](CO)[C@@H](O)[C@H](O)[C@H]1O)O3)c1ccc(O)c(O)c1` (some centres undefined): the Potency result was “inactive”.

In the case of `CCn1c(=O)c(-c2ccc(-c3cncc(C)n3)cc2Cl)cc2cnc(NCCC3CCN(C)CC3)nc21`, the Potency is 1.18 µM (active).

For the molecule `CC1(C)S[C@@H]2[C@H](NC(=O)[C@H](NC(=O)N3CCN(S(C)(=O)=O)C3=O)c3ccccc3)C(=O)N2[C@H]1C(=O)O`, the Potency result was “inactive”.

Regarding `Nc1ccc(-c2ccnc(NCCCNC(=O)c3c(Cl)cccc3Cl)n2)cc1`, the Potency is 1.3 µM (active).

As to `O=S1(=O)CCN(Cc2cc(NCC3CCOCC3)c3[nH]c(-c4ccccc4)cc3c2)CC1`, the Potency entry was “inactive”.

Turning to `C=C1CC[C@H]2[C@@](C)(CCC(O)[C@@]2(C)CO)[C@@H]1CCC1=CCOC1=O` (some centres undefined), the Potency entry is “inactive”.

For the molecule `CCC(C)C(=O)O[C@H]1[C@@H](OC(=O)c2ccoc2)C[C@](C)(O)[C@]23OC(C)(C)[C@H](C[C@H](OC(=O)c4ccoc4)[C@]12COC(C)=O)[C@H]3OC(C)=O` (some centres undefined), the Potency result is “inactive”.

Consider `CC1(C)CC[C@]2(C(=O)O[C@@H]3O[C@H](CO[C@@H]4O[C@H](CO)[C@@H](O)[C@H](O)[C@H]4O[C@@H]4O[C@H](CO)[C@@H](O)[C@H](O)[C@H]4O)[C@@H](O)[C@H](O[C@@H]4O[C@H](CO)[C@@H](O)[C@H](O)[C@H]4O)[C@H]3O)CC[C@]3(C)C(=CCC4[C@@]5(C)CC[C@@H](O)[C@@](C)(C(=O)O[C@@H]6O[C@H](CO)[C@@H](O)[C@H](O)[C@H]6O)C5CC[C@]43C)[C@@H]2C1` (some centres undefined), for which the viability (% of control) is 73.4% [at 9.25 µM].

With `CC1CC=C2C1CC1(O)C(=O)CC2(C)C1(C)CO` (centres undefined), the Potency entry was “inactive”.

Regarding `COc1cc(O)c2c(c1)C1=C[C@H](O)[C@@H](O)C[C@]1(C)OC2=O`, the Potency entry is “inactive”.

`COc1ccc2c(c1)N1C(=O)C[C@@]34C=CC[N@+]5([O-])CC[C@H]2[C@H](CC3)[C@@]145`: the Potency was 6.4 µM (active).

`CN(CCOc1ccc(C[C@H](Nc2ccccc2C(=O)c2ccccc2)C(=O)O)cc1)c1ccccn1`: the Potency entry is “inactive”.

Take `CC(NCc1ccc(OCc2cccc(F)c2)cc1)C(N)=O` (centres undefined): the Potency result was “inactive”.

On to `Cc1ccccc1N1CCN(S(=O)(=O)C[C@]23CC[C@H](C[C@@H]2NC(=O)[C@@H](N)CCS(C)(=O)=O)C3(C)C)CC1`, for which the Potency result is “inactive”.

As for `COc1cc(C2OCC3C(c4ccc(OC5OC(CO)C(O)C(O)C5O)c(OC)c4)OCC23)ccc1O` (centres undefined), the Potency result was “inactive”.

For `C=C[C@H]1[C@H](O[C@@H]2O[C@H](CO)[C@@H](O)[C@H](O)[C@H]2O)OC=C(C(=O)OC)[C@H]1C/C=C(/C=O)[C@@H]1C(C(=O)OC)=CO[C@@H](O[C@@H]2O[C@H](CO)[C@@H](O)[C@H](O)[C@H]2O)[C@@H]1C=C`, the Potency result is “inactive”.

Take `COc1ccc(CNCc2cccc3ccccc23)cc1`: the Potency entry was “inactive”.

On to `C[C@@H]1O[C@@H](O[C@H]2[C@H](O)[C@@H](O)[C@H](OC[C@H]3O[C@@H](OC(=O)[C@]45CCC(C)(C)C[C@H]4C4=CCC6[C@@]7(C)CC[C@H](O[C@@H]8OC[C@H](O)[C@H](O[C@@H]9O[C@H](CO)[C@@H](O)[C@H](O)[C@H]9O)[C@H]8O)[C@@](C)(CO)C7CC[C@@]6(C)[C@]4(C)CC5)[C@H](O)[C@@H](O)[C@@H]3O)O[C@@H]2CO)[C@H](O)[C@H](O)[C@H]1O` (some centres undefined), for which the viability (% of control) was 98% [at 9.25 µM].

Consider `O=C(O)c1cc(O[C@@H]2O[C@H](CO[C@@H]3OC[C@@H](O)[C@H](O)[C@H]3O)[C@@H](O)[C@H](O)[C@H]2O)c2ccccc2c1O`, for which the Potency result was “inactive”.

Take `COc1ccc(CNC(=O)c2sc3nc(C)cc(C)c3c2N)cc1`: the Potency result was “inactive”.

With `CC1=C2C(=O)O[C@@H](c3ccoc3)[C@]2(C)CCC1`, the Potency entry was “inactive”.

Consider `C[C@H]1CC(=O)C2=C(C1)C(O)C(O)[C@@]1(O)[C@H]2C(=O)c2cccc(O)c2[C@@H]1O` (some centres undefined), for which the Potency result is “inactive”.

With `CO[C@H]1C=C2C(CC[C@H](O[C@@H]3O[C@H](CO)[C@@H](O)[C@@H](O)[C@H]3O)C2(C)C)[C@]2(C)CC[C@]3(C)C([C@H](C)C(O)C(C=C(C)C)O[C@@H]4O[C@H](CO)[C@@H](O)[C@@H](O)[C@H]4O)CC[C@@]3(C)C12` (some centres undefined), the viability (% of control) was 86.9% [at 9.25 µM].

The next experiment is described as follows: Cellular viability qHTS for adrenocortical cancer (ACC) cell line NCI-H295R (AID 1963990). Note: nearly all actives have a fitted effect of over 60% in size. The settings on record: CellTiter-Glo ATP luminescence, 48 h; series mostly up to 46.1 µM. The gist of the method:
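Luminescent ATP read-out (CellTiter-Glo, 20 min RT) after 48 h drug exposure of NCI-H295R cells; a titration up to 46 uM final. Data normalized to doxorubicin (100% inhibition) and DMSO (0%); 4-parameter fit gives IC50, max response.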
For `CCCCCCCCCCCCCCC[C@H](O)[C@@H](N)CO`, the Potency entry was “inactive”.

As to `CC(C)N=C(N)/N=C(\N)Nc1ccc(Cl)cc1`, the Potency result was “inactive”.

On to `Oc1c(I)cc(Cl)c2cccnc12`, for which the Potency is 14.6 µM (active).

Regarding `CN1C(=O)c2ccccc2C1=O`, the Potency result was “inactive”.

On to `Cc1ccc(S(=O)(=O)NC(=O)NC2CCCC2)cc1`, for which the Potency entry was “inactive”.

With `CCNCc1nc2c(N)nc3ccccc3c2n1CC(C)(C)O`, the Potency result was “inactive”.
